SMN2 splice up – enhancers of SMN2 splice variant expression; 2.8% of 210,000 active; AID 1458; HEK293 SMN2-luciferase splicing reporter, luminescence, 30-36 h; Potency, µM (doses to about 46.1 µM), for inactives: at the highest dose activity change, positive = activation, usual class: activators; note: % of control where 0% means no effect; nearly all actives have a fitted effect of over 55% in size
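HEK293 cells carry an SMN2 […]–luciferase reporter in which exon 7 inclusion puts luciferase in frame. Cells were plated 10-12 h before compound addition, then incubated 30-36 h at 37C. ONE-Glo luminescence was read; sodium butyrate at 4.5 mM final served as control.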
FLuc modulator – inhibits or activates purified firefly luciferase, miR-21 counter-screen; 6.9% of 360,000 active; P08659; Potency, µM (doses to about 57.5 µM), for inactives: at the highest dose activity change, negative = inhibition, hits mostly inhibitors; purified FLuc, Km substrates, luminescence inhibition;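 note: plate controls were vehicle for no effect and reference inhibitor for full effect; nearly all actives have a fitted effect of over 55% in size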
Target sequence (P08659 whole entry, looked up): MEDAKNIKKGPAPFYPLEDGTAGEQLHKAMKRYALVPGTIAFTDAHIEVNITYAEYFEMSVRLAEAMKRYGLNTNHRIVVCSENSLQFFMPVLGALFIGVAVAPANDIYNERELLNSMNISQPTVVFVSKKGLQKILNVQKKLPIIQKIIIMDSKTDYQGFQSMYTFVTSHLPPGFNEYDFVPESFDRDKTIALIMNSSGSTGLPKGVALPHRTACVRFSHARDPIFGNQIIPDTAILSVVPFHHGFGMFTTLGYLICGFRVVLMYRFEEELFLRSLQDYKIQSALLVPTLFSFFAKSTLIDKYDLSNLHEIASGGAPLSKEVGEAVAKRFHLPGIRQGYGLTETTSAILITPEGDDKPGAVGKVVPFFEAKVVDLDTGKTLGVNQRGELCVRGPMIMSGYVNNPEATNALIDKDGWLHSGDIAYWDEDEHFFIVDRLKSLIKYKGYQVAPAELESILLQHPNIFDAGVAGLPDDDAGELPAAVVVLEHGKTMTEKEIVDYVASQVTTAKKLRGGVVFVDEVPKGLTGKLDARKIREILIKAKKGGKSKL
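Biochemical qHTS of compounds, final roughly 60 µM downward over six points, against 10 nM purified firefly luciferase using Km concentrations of substrates (10 uM D-luciferin, 10 uM ATP) in Tris acetate pH 7.5 buffer; luminescence output.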
NPC1 prom act – activators of NPC1 promoter; Huh7 NPC1 promoter luciferase reporter, 24 h; Potency, µM (series often up to 9.22 µM), inactives show top-dose activation, most hits filed as activators; 2.4% of 320,000 active; note: % of control where 0% means no effect; nearly all actives have a fitted effect of over 60% in size
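Quantitative HTS used a cell-based reporter: Huh7 cells stably bearing the NPC1 promoter upstream of luciferase were treated with compounds for 24 h, and promoter activation was read as luminescence.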
ELG1 genotox – inducers of genotoxicity in HEK293T ELG1-luciferase cells; Potency, µM (highest dose often 46 µM), for inactives: top-dose activity change, positive = activation, actives largely listed as activators; HEK293T ELG1-luciferase reporter, luminescence, 16 h; AID 504466; 1.3% of 330,000 active; note: % of control where 0% means no effect; nearly all actives have a fitted effect of over 60% in size
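HEK293T cells expressing luciferase-tagged ELG1 were treated with compound or DMSO for 16 hr at 37°C. Luciferase activity was then read after 30 min with ONE-Glo at room temperature; rising signal flags genetic stress.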
KinaseGlo FLuc – blocks Kinase-Glo luciferase, a counter-screen artifact; Q27757; Kinase-Glo luciferase, ATP luminescence, 8 min; Potency, µM (series often up to 38.3 µM), without a hit: at the top dose activity change, negative = inhibition, usual class: inhibitors; 0.28% of 200,000 active; AID 1379; note: % is set by controls: 0 for no effect and ±100 for the full control effect; nearly all actives have a fitted effect of over 60% in size
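Compound is pinned into ATP-containing buffer (10 uM ATP, imidazole pH 7.2, 7 mM MgCl2). Kinase-Glo luciferase reagent is then added. Light output is recorded following an 8-min room-temperature incubation.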
Rab9 prom act – activates the Rab9 promoter | AID 485297 | Potency, µM (doses to about 9.22 µM), for the others: at the top dose activation, negative = inhibition, usual class: activators | Huh7 Rab9 promoter-luciferase reporter, luminescence, 24 h | 2.8% of 320,000 active; note: % of control where 0% means no effect; nearly all actives have a fitted effect of over 60% in size
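Huh7 cells stably carrying a Rab9 promoter-luciferase reporter, 1500 cells per well in OP-MEM I with 10% FBS, treated with compound 24 hours at 37C. Luciferase activity read by luminescence after 10 minutes with Amplite reagent.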
An asterisk follows results filed as active; ? = inconclusive; . = no result shown; [ ] = dose if it differs, or a comment. Only some compounds are listed: those with a hit (about 7.5% of all), similar ones and a draw of the others. Calls come from the whole dose curve; as a rule, active = well fitted curve in the direction sought with a large enough effect; inconclusive = small, poorly fitted or top-dose-only effect, or another doubt; inactive = no such curve, though single readings can be large; an effect the other way counts as inactive or inconclusive. Potency is the fitted concentration of half-maximal effect.

SMILES	SMN2 splice up	FLuc modulator	NPC1 prom act	ELG1 genotox	KinaseGlo FLuc	Rab9 prom act
O=C(N/N=C/c1cccnc1)c1cccs1	.	?	3%	6%	.	18%
CCOc1ccc(Oc2ccc(C(F)(F)F)cc2N)cc1	6%[1.84 µM]	?	11%	13%	-3%	8%
CCc1ccc(NC(=O)Cn2c(=O)n(CCC(=O)NCCc3ccc(Cl)cc3)c(=O)c3ccccc32)cc1	23%	-1%	.	.	.	.
Nc1cc(N)nc(SCCOc2ccccc2F)n1	13µM*	?	28%	?	-1%	?
COc1ccccc1Nc1ncc2c(n1)CCN(Cc1cc(F)cc(F)c1)C2	.	1%	.	.	.	.
CCCCCOC(=O)c1ccc(Nc2nc(C(=O)OCC)nc3ccccc23)cc1	-2%	-6%	.	.	.	.
C=CCNC(=O)c1ccc(OC2CCN(S(=O)(=O)N(C)C)CC2)cc1	.	17µM*	16%	14%	1%	?
Cc1csc(NC(=O)/C=C/c2ccco2)n1	16µM*	6.7µM*	13%	?	-3%	2.8µM*
O=C(CCCCCN1C(=O)c2ccccc2C1=O)Nc1ccc2c(c1)OCCO2	2%	?	7%	0%	-2%	-1%
COc1ccc(-c2cc(C(=O)OC3CCOC3=O)c3ccccc3n2)cc1 (stereo not given)	5%	7.6µM*	2%	9%	1%	-5%
COc1ccc2c(=O)c(CC(=O)O)coc2c1	4%	.	.	.	-1%	.
Cc1ccc(-c2cc3ncc(C(=O)c4cc([N+](=O)[O-])ccc4O)cn3n2)cc1	-9%	9.5µM*	.	.	.	.
O=C(COC(=O)c1ccc2c(c1)OCCO2)Nc1ccc(F)cc1F	.	.	.	6%	.	.
COc1cccc(/C=C2\SC(=S)N(N3C(=O)CCCC3=O)C2=O)c1	12%	21µM*	-1%	2%	-2%	-11%
Cc1ccc(-c2cn3c(n2)sc2cc(C(=O)NC(C)C45CC6CC(CC(C6)C4)C5)ccc23)cc1 (stereo not given)	.	-5%	.	.	.	.
Cc1cc(C(=O)N/N=C/c2c(C)[nH]c3ccccc23)n[nH]1	.	?	2%	-2%	.	-4%
N/C(=N\OC(=O)COc1ccccc1)c1cccnc1	-11%	-1%	-5%	0%	1%	2%
CCCCCCCc1cc2ccccc2c(=O)o1	18%	.	.	.	0%	.
O=C1CC(c2ccccc2)CC(O)=C1C=Nc1cccc(Cl)c1 (stereo not given)	-3%[1.84 µM]	7.6µM*	-6%	1%	-7%	-6%
C=C(C)CSc1nnc2n(N)c(=O)c3ccccc3n12	18%	17µM*	20%	?	-2%	?
CC(Sc1nc2ccccc2n1C)C(=O)Nc1ccc(N2CCOCC2)cc1 (stereo not given)	-17%	17µM*	-1%	21%	-3%	-2%
CCOc1ccc(-c2ccc(NS(=O)(=O)c3ccc(C)cc3)cc2)nn1	.	-1%	.	.	.	.
COc1ccc(OC)c(/C=N/N=C2\SCC(=O)N2Cc2ccco2)c1	-19%	1%	3%	3%	4%	0%
COc1ccc2c(c1)c1c(c(=O)n(Cc3ccccc3)c(=O)n1CC(=O)NCc1ccc(C)cc1)n2C	.	2%	.	.	.	.
CNc1ncncc1-c1ccc(C(=O)N(C)C)cc1	-2%	.	.	.	-1%	.
SMILES	SMN2 splice up	FLuc modulator	NPC1 prom act	ELG1 genotox	KinaseGlo FLuc	Rab9 prom act
CSc1ccccc1OCc1cc(C(=O)NCc2cccc(C)n2)no1	.	12µM*	2.8µM*	?	.	4µM*
Cc1ccc(N=Nc2c(C)[nH]n(C(N)=S)c2=O)cc1	18µM*	2.7µM*	?	16µM*	-2%	3.2µM*
CCOC(=O)N1N=C(c2ccc(C)cc2)CC1(O)C(F)(F)F (stereo not given)	21%	5.4µM*	0.89µM*	?	5%	0.71µM*
Cc1ccc(N=C/C(C(=O)C(F)(F)F)=C(\O)c2ccco2)cc1Cl	.	9.5µM*	2%	?	.	0%
Cc1cccn2cc(-c3ccc(Cl)cc3)nc12	.	0.38µM*	?	2.1µM*	.	1.3µM*
COc1ccccc1C(=O)NNC(=O)c1ccc(Br)cc1	.	13µM*	19%	8%	.	5%
COc1ccccc1Nc1nc(-c2c(C)[nH]c3ccccc23)cs1	14µM*	11µM*	15%	11%	-1%	16%
CCOc1cccc(C(=O)Nc2ccc(N3CCCC3)cc2)c1	.	6µM*	?	18%	.	?
Cc1ccc(-c2noc(CN(C3CCCCC3)S(=O)(=O)c3ccc(Cl)cc3)n2)cc1	9%	-2%	.	.	.	.
CCOC(=O)Cc1csc(NC(=O)/C=C/c2ccco2)n1	.	11µM*	16%	-4%	.	28%
CCCc1nnc(NC(=O)CCC(=O)Nc2ccc(Cl)cc2)s1	.	-4%	-1%	?	.	5%
CCOc1ccc(-c2c(C)nn3c(-c4ccccc4)c(C(=O)NCCOC)cnc23)cc1OCC	.	-2%	.	.	.	.
O=[N+]([O-])c1ccccc1OCCOc1ccccc1[N+](=O)[O-]	.	-8%	3.5µM*	11%	.	2µM*
CC(C)(C)c1ccc(OCC(=O)N/N=C/c2ccsc2)cc1	.	11µM*	0%	0%	.	-2%
O=C(NC1CCCCC1)c1cc(-c2ccc(Cl)cc2)on1	.	3%	30%	8%	.	26%
COc1ccc(C2C=C(c3cccc(OC)c3)Nc3c(C(=O)Nc4ccccc4)cnn32)cc1 (stereo not given)	.	-1%	.	.	.	.
Cc1ccc(S(=O)(=O)n2nc(-c3ccco3)nc2NCc2ccc(N(C)C)cc2)cc1	.	0%	.	.	.	.
CC(C)Oc1cccc(C(=O)Nc2ccc(Br)cc2F)c1	5µM*	0.95µM*	3.5µM*	?	-1%	1.3µM*
Cc1ccc(S(=O)(=O)/N=C(/NNC(=O)c2cccc(Cl)c2)c2ccccc2)cc1	.	15µM*	?	16µM*	.	?
Cc1c(CC(=O)N[C@@H](C)C(=O)O)c(=O)oc2cc3c(cc12)CCC(C)(C)O3	.	?	4%	0%	.	15%

High-throughput results deposited in PubChem by National Center for Advancing Translational Sciences (NCATS).
